AmpC no deterg = qHTS Inhibitors of AmpC Beta-Lactamase (assay without detergent) | AmpC nitrocefin hydrolysis, absorbance 480 nm, 0.0001% Triton | Potency, µM (doses to about 57.1 µM), most hits filed as inhibitors | 0.52% of 330,000 active; also: nearly all actives have a fitted effect of over 20% in size
Target sequence (P00811 whole entry, looked up): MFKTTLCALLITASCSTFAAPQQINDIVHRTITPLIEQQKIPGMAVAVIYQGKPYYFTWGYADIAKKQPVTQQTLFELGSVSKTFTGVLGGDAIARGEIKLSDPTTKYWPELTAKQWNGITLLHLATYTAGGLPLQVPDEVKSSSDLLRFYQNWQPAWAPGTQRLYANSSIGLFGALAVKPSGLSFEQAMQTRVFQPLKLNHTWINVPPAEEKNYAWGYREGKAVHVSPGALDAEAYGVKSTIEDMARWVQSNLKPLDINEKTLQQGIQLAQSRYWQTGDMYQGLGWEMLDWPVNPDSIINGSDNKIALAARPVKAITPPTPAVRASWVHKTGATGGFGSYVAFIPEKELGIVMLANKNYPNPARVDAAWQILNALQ
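AmpC (5.3 nM in the dispensed reagent) in 20 mM phosphate pH 7.0 with 0.01% (detergent screen) or 0.0001% Triton X-100 was preincubated with compounds for 15 min at room temperature. Nitrocefin was then added from an 800 uM solution, and hydrolysis was followed at 480 nm.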
HCMV inh = qHTS Assay for inhibitors of the human cytomegalovirus (HCMV); 4.5% of 410,000 active; activity change, negative = inhibition, % at 57.5 µM; HFF cells, HCMV-luciferase reporter, 72 h; hits give low values; in the data active = activity change below about -60%; inconclusive = no clear call, values can overlap the other calls; inactive = above about -39%
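After 16 h attachment at 37C, HFF cells received test compound and HCMV-luciferase (1 PFU/cell); reporter luminescence read 72 h later, data normalized against buffer-only and known inhibitor Salinomycin.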
AmpC inh detg = qHTS Inhibitors of AmpC Beta-Lactamase (assay with detergent). Potency, µM (top dose mostly 114 µM), actives largely listed as inhibitors. 0.041% of 370,000 active. P00811. AmpC hydrolysis of nitrocefin, absorbance 480 nm, 0.01% Triton; also: nearly all actives have a fitted effect of over 25% in size
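AmpC (5.3 nM in the dispensed reagent) in 20 mM phosphate pH 7.0 with 0.01% (detergent screen) or 0.0001% Triton X-100 was preincubated with compounds for 15 min at room temperature. Nitrocefin was then added from an 800 uM solution, and hydrolysis was followed at 480 nm.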
HCV inh = qHTS Assay for Inhibitors of Hepatitis C Virus (HCV); Potency, µM (titrated, usually from 41.8 µM), most hits filed as inhibitors; 3.4% of 340,000 active; AID 651820, 2012; Huh7.5.1 HCVcc-Cre infection, luciferase reporter, 44 h
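Compounds are dispensed onto cells plated 4 h earlier at 1,000 per well, with HCVcc-Cre virus (about 0.5 moi) added next. Following 44 h of culture, luminescent signal is measured for 15 sec after 15 min with substrate at room temperature.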
FMDV antiviral = High Throughput Screening for Foot and Mouth Disease Virus Antivirals | 1.2% of 410,000 active | AID 1159524, 2015 | FMDV antiviral cell-based qHTS | Potency, µM (highest dose often 57.9 µM), most hits filed as inhibitors; calls by dose curve; tested in HEK293T cells; also: read-out not given here; nearly all actives have a fitted effect of over 45% in size
Of the large screens only hits and unclear results are named; the others gave an inactive call. Shown are actives, neighbours in structure and some others; about 7.3% of the full set was active somewhere. Unless noted, calls follow the shape of the dose curve; as a rule, active = well fitted curve in the direction sought with a large enough effect; inconclusive = small, poorly fitted or top-dose-only effect, or another doubt; inactive = no such curve, though single readings can be large; an effect the other way counts as inactive or inconclusive.

COc1cccc(NC(=O)CN(C)CC(=O)c2c(C)[nH]c3ccccc23)c1	FMDV antiviral inconclusive
NC(=O)CC(NC(=O)Cc1cccc2ccccc12)c1ccc(NCCc2ccccc2F)c([N+](=O)[O-])c1 (stereo not drawn)	HCMV inh -81
CCCCn1c(N)c(N(CCOC)C(=O)CC(NC(=O)c2ccccc2)c2ccccc2)c(=O)[nH]c1=O (stereo not drawn)	none
COc1ccc(-c2[nH]ncc2-c2nc(C)cs2)c(O)c1	none
CCOC(=O)c1cc(-c2ccccc2)n(CC(=O)Nc2ccc(OC)c(OC)c2)c1C	none
CCCCCn1c(=O)[nH]c2cc(C(=O)N3CCN(c4ccc(C(C)=O)cc4)CC3)ccc2c1=O	HCMV inh -74, HCV inh 7.9µM, FMDV antiviral inconclusive
Cc1c(Cl)cccc1-c1ccc(/C=C(\C#N)c2nc3ccccc3[nH]2)o1	HCMV inh inconclusive (no result: AmpC no deterg, HCV inh)
CC(OC(=O)CCN=C1NS(=O)(=O)c2ccccc21)C(=O)Nc1ccc(N(C)C)cc1 (stereo not drawn)	HCV inh inconclusive
CC(NCc1ccc(OCc2ccc(Cl)cc2)cc1)C(O)c1ccccc1 (stereo not drawn)	AmpC inh detg inconclusive, HCV inh 10µM
Cc1ccccc1NC(=O)c1cccc(S(C)(=O)=O)c1	HCMV inh -102.3
CCCc1ccc(C(C)NC(=S)NC2CCCCC2)cc1 (stereo not drawn)	HCMV inh -73, HCV inh inconclusive
NC(Cc1ccccc1)c1csc(NC(=O)c2cccc(OC(F)(F)F)c2)n1 (stereo not drawn)	HCMV inh -101, FMDV antiviral inconclusive (no result: AmpC no deterg, AmpC inh detg, HCV inh)
COc1ccc(C)cc1S(=O)(=O)N(CC(=O)NC1CCCC1)c1ccc(F)cc1	none
COc1ccc(C(=O)NC(NC(=S)Nc2ccc(S(N)(=O)=O)cc2)C(Cl)(Cl)Cl)cc1 (stereo not drawn)	AmpC no deterg 8.91µM
Cc1cc(C(=O)Nc2ccccc2)c(C)o1	AmpC inh detg inconclusive
CCCn1nc2cc(C(=O)NC3CCc4ccccc43)ccc2c1OCC (stereo not drawn)	AmpC no deterg 0.28µM, HCV inh inconclusive
N#Cc1ccc(Sc2nc3ccccc3[nH]2)cc1C#N	HCMV inh -76.9
CCCn1c2ccccc2c2cnn(CC(=O)NC3CCC(C)CC3)c(=O)c21 (stereo not drawn)	none
O=C(N/N=C/c1cccc(Oc2ccccc2)c1)c1cccc(Br)c1	HCV inh inconclusive, FMDV antiviral inconclusive
CCOC(=O)c1ccc(NC(=O)NCc2ccccc2OC)cc1	HCV inh 11.2µM
CCOC(=O)c1oc2ccccc2c1COC(=O)CNC(=O)c1cccc(C)c1	FMDV antiviral inconclusive
Cc1ccc(S(=O)(=O)NCC(=O)OCC(=O)N(CCC#N)c2ccccc2)cc1	HCMV inh -64 (no result: AmpC inh detg)
O=C(O)CC1(CC(=O)N2CCOCC2)CCCC1	AmpC inh detg 35.5µM
CCc1ccc(-c2cn3c(n2)sc2cc(C(=O)NC4CCCCCC4)ccc23)cc1	none (no result: AmpC no deterg, HCMV inh, HCV inh)
Cc1cccc(C)c1OCC(O)CN1CCN(c2ccccn2)CC1 (stereo not drawn)	none
CCSc1ncc(Cl)c(C(=O)Nc2ccc(S(=O)(=O)N3CCC(C)CC3)cc2)n1	HCMV inh inconclusive, FMDV antiviral inconclusive (no result: AmpC no deterg, HCV inh)
O=C(Nc1cccc(S(=O)(=O)N2CCCCC2)c1)C1COc2ccccc2O1 (stereo not drawn)	HCV inh 10µM (no result: AmpC inh detg)
CCOc1ccc(NC(=O)CN(C)C(=O)C2CCCO2)cc1OCC (stereo not drawn)	none
CC1CCCN(S(=O)(=O)c2ccc([N+](=O)[O-])cc2)C1 (stereo not drawn)	AmpC inh detg inconclusive
CNC(=O)c1c(NC(=O)CCS(=O)(=O)c2ccc(C)cc2)sc(C)c1C	AmpC inh detg inconclusive
CCOC(=O)c1ccc(NC(=O)COc2cccc3c(=O)n(C)ccc23)cc1	FMDV antiviral inconclusive (no result: AmpC no deterg, HCV inh)
COc1ccc(CNC(=O)CCC(=O)Nc2cccnc2)cc1	AmpC inh detg inconclusive

Screening results: PubChem, National Center for Advancing Translational Sciences (NCATS)
